# PubChem BioAssay AID1508600 (Functional Genomics Laboratory (NCATS/FGL), 2020)
# The whole screen tested about 53,000 sequences, of which about 3,700 (7%) were called active. Only a selection was taken, and actives are over-represented in it overall. Unmarked numbers belong to inactive results.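 Rule for the calls: active = gene knockdowns whose robust z-score for IL-1 alpha signal is at least 2 or at most -2, so actives lie on both sides; inactive = the rest.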
# Assay: Components of the Cytosolic LPS Sensing Pathway: Gene Identification via Genome-wide siRNA Screen;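 note: robust z of the log signal after scaling to non-targeting control siRNA wells of the plate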
# Settings: RAW264.7 macrophages, IL-1a HTRF, actives lie on both sides, screened at 100 nM (by protocol), cells primed 5 h with Pam3CSK4 first
# Summary of the method: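 Three distinct siRNAs per gene were tested singly at 100 nM in RAW264.7 macrophages. Following Pam3CSK4 priming and 24 hour LipidA transfection, IL-1a secretion was read by HTRF.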
row,Sequence,z-score
1,GCCAUAUGCUAUCAAGAUGTT against Pskh1,-0.715
2,GGUACUUAUGUGGAUUGGATT against Rint1,-0.272
3,GGGUCGUAAUGAGUUCUGGTT against Med1,0.83
4,GGUGCUGGACAAAUUGAGATT against Cgas,-0.189
5,GGAAGCUUUUGUCGGUCCATT against Hap1,-0.361
6,GGUGUUUGAUAAUGAAGAGTT against Dnah1,-0.214
7,CCAGGUGUAUAAUAAGAUGTT against Atp8b3,0.271
8,GGUUAUCUUCUUGACAGAATT against Nmur2,1.42
9,GGGUACAACUCUUUGAAGATT against Mnat1,0.535
10,GGUUAUCAAACAGGUGUUGTT against Aldh3b1,2.22 (active)
11,GGCCUUCAAGUGCAUGAUGTT against Yaf2,-1.65
12,GCAGCCAAAUUCAUCCUCATT against Tspan33,-0.552
13,GGUGGAACAGGCAGAAUUCTT against Syn2,1.92
14,GGAUGAAGACCUUGAACGGTT against Slc28a3,1.48
15,GCUUCUGAUAGAUCAUAAGTT against Aoc3,-0.276
16,GGAUGUCCGGAAGAUGUUUTT against Celf3,-0.284
17,GGUGCUUUUUUUGGAUCAATT against Olfr507,-1.05
18,GGUCUUAAUCUCAGGAUGATT against Car5a,-0.294
19,GGAACAAUUGUUCCUGUGATT against Kcne1,-2.04 (active)
20,CCCUGGACUAAGGAUCACCTT against Cops5,-1.2
21,GCUCGAAUGUGUAAAGACGTT against Csnk1e,0.982
22,GCCUGGAAUCUCUUCAUGUTT against Pde3a,0.679
23,CGACAUGUAAAACUAUUGUTT against Cd300e,0.864

row,Sequence,z-score
1,CCAGACUCCUCUUAGAAGGTT against Ankrd34c,0.73
2,GGUGCCUUUCUGCUUUUGATT against Spink12,1.87
3,GGUAUAGCGGUGCAUGUCATT against Bmp8a,-0.823
4,GCACAAUGGUGUUAAGUCATT against Ado,2.3 (active)
5,GGGUUUGUGGGAUACAAUCTT against Smarce1,2.97 (active)
6,CCCUCUCUGGGACUACAUATT against Zfp395,0.00687
7,GCCUAUUCACCAAAUCACATT against Frrs1,0.408
8,GGAGAACGUGGUACAAAGUTT against Sncg,-1.27
9,GCACUUGUGACUAUAAAGUTT against Celf2,0.262
10,GGUGUUGUUUCGAAUUAUUTT against Xrn1,0.44
11,CCUUCAACAGAUCUAGAGUTT against Rexo1,2.36 (active)
12,GGAAAUCACCAUGCCCUCUTT against S100a8,-0.0382
13,GGAGAUUGGGAUCAAUUAGTT against Sall3,0.576
14,GCAUAUGACACCGUAUCAGTT against Gprc5d,0.914
15,GGAUUCAUGAAAUAAGUCATT against Zfp426,-0.603
16,GGGACACUUUCACUUGUUCTT against Rmnd5a,0.159
17,CGAGAGCUAAAAAGAGUAATT against Chd1,0.42
18,GCCAUUUCUUAUCAAGUGGTT against Laptm4a,-2.63 (active)
19,CGGAUACCGUAGUUUGGUGTT against Lipe,1.51
20,GGUCAUUAGUUAUUCCUACTT against Olfr600,-1.33
21,CCUCAUCAAUCAGCCUAUGTT against Olfr1178,-1.83
22,GGCUUCUUCACUGAAAUUCTT against 1700074P13Rik,-1.1
23,CCUCAUUUCAACCAUUCACTT against Lyzl6,-2.36 (active)

row,Sequence,z-score
1,GGAGAGUAUCUGAAGUUUCTT against Jak2,1.8
2,GCGAGCAUGAAGUUAGUAATT against C230029F24Rik,0.914
3,CGAAUGCUUAUUUAGGUUGTT against Kpna4,-0.387
4,GGCAAGUUUGCUAUAACCUTT against Jmy,-2.57 (active)
5,CCAGCCAUAUCAACCGUAUTT against Lzts3,0.084
6,GGUGGAUGUUCGCAUGAUUTT against Ip6k1,-1.2
7,UAAAUGAGCUCGUAAUCUUTT against Olfr874,3.23 (active)
8,GCAGGUGAAAGUGCAGAUCTT against Timm13,3.35 (active)
9,CGUGGUCUUCACGAUUGGATT against Pde4c,3.71 (active)
10,GCUUCCUACGGUGUGUCAATT against Hnrnpu,-2.43 (active)
11,GGUUGGACAACAUAAUAAGTT against Riox2,1.17
12,GCCACUGUGUGGAAUAAAUTT against Cblif,0.727
13,GGUCAGCCAGACCAUUUCUTT against Edc3,-1.27
14,GGUAUACAGGAUGUUAAGGTT against Pdlim4,0.889
15,GGUGGUCUCCUACAAUGCCTT against Olfr1451,2.3 (active)
16,GGCUUUGAAAGUUACUACUTT against Zfp609,1.22
17,UGCUGUGGUCACUCCCAUGTT against Olfr457,-2.04 (active)
18,GGUGGAGAUCAAACCAGAGTT against Rps15,1.4
19,GGAAGACUACAUAAGAGACTT against Cxcl9,0.103
20,GGAAGACAUGAAAUUGUUCTT against Psma3,-2.69 (active)
21,GGAGUCUGUGAACAAUCUCTT against Mx2,0.0232
22,GCCACGAAAAGAAGAGAAUTT against Vpreb2,1.08
23,GGACACCAAAGUGAAUACATT against Cdhr5,0.122
